Assay results: the supplement of paper PMC3334620
The full ranking holds about 33,000 sequences; the median of “E-score (-0.5 to 0.5)” is about -0.01, and the highest 2% start at about 0.26. Only a selection was taken, and the highest values are over-represented in it overall.

Target: Ste12 (UniProt P13574)
Assay: PBM E-score (8-mer binding enrichment) (E-score (-0.5 to 0.5)); higher = stronger / more preferred TF binding
Conditions: protein concentration: 200 nM; construct: GST-DNA-binding domain
How it was run: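 Yeast transcription factors carrying a GST tag, as full-length proteins or DNA-binding domains, were produced by PURExpress in vitro transcription/translation. About 100-200 nM protein was applied to universal all-10-mer Agilent arrays, double-stranded by primer extension on fresh or once-stripped slides. Bound protein was detected with fluorescent anti-GST, and scans were normalised with masliner. The Universal PBM Analysis Suite gave each ungapped eight-base word, pooled with its reverse complement, an E-score, a modified Wilcoxon-Mann-Whitney statistic.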

UniProt P13574, sequence (P13574 whole entry): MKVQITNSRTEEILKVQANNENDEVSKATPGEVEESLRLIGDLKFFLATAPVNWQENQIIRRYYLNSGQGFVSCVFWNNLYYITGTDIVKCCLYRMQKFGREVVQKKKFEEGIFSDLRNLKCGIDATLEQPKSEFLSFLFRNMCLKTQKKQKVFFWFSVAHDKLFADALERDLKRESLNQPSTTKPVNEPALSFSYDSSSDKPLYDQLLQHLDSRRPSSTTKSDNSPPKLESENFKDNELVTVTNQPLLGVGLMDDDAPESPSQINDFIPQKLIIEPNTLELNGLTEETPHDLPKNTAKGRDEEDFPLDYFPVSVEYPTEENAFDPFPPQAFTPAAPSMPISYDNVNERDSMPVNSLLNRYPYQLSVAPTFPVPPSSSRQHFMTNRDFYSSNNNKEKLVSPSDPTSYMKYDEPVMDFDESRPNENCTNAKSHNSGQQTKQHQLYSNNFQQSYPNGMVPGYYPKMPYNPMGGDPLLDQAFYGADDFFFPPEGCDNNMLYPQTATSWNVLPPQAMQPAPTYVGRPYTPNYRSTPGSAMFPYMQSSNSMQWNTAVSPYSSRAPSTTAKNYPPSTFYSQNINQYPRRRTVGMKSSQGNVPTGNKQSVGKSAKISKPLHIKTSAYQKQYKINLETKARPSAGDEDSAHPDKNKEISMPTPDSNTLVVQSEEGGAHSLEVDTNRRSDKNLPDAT

Row | Sequence | PBM E-score
1 | ACAAACAG | 0.125
2 | GGTGACAA | 0.0614
3 | GTGTTTTA | 0.405
4 | ACAAACCT | -0.111
5 | GGAACTAC | -0.105
6 | ACTTACCT | -0.0503
7 | CAAACATA | 0.23
8 | CCGAAAAA | 0.269
9 | AATATAAA | 0.306
10 | AGGGAGGC | -0.122
11 | ATTGAGAC | 0.122
12 | AACATTTC | 0.0303
13 | GCCTGTTA | 0.00489
14 | AATACAAA | 0.265
15 | CCCCCACC | -0.207
16 | CGGGCGGA | -0.012
17 | CCCGAAAG | 0.00951
18 | ATATAAAG | 0.171
19 | ACTATTGG | -0.0275
20 | AAGTCGTA | -0.129
21 | CACTGTTA | -0.0596
22 | ATGAATGG | 0.33
23 | CCTCTAGA | -0.134
24 | AGTAACAA | 0.0502
25 | AAGAAAAA | 0.158

Row | Sequence | PBM E-score
26 | CTACCAAA | 0.0171
27 | GCCCCGCA | -0.112
28 | AACTATTC | 0.264
29 | AGATTAGA | 0.00999
30 | GGTATACA | -0.0232
31 | CGGGAGTC | -0.12
32 | CAATTAGA | 0.102
33 | AAATCTGC | 0.0398
34 | ACGCCTAA | 0.0463
35 | ACCGTTTG | -0.0273
36 | GCATGAAA | 0.318
37 | ATGAAAAG | -0.0787
38 | ACGGAGGC | -0.187
39 | ATGCGCAC | 0.0144
40 | CAGCTCCC | -0.254
41 | ACGTCTCA | 0.274
42 | CGGTCGAA | 0.00203
43 | CTGTAAAA | 0.219
44 | GTATATAC | -0.207
45 | ATCATAAG | 0.0492
46 | CCCTGTTC | -0.243
47 | GGAAATAA | 0.284
48 | AAGAGCTT | -0.0673
49 | GTTAAAGA | 0.0582
50 | GCACCAGC | -0.101

Row | Sequence | PBM E-score
51 | ACTCCCCG | 0.07
52 | TAAGTGCA | -0.104
53 | AACTATTA | 0.0788
54 | AGGGCGGG | 0.296
55 | GAAACCCA | 0.246
56 | GCGTTCTA | -0.0704
57 | AAATTAGA | 0.283
58 | ACCCAAAC | 0.285
59 | AGCGGCTC | -0.0004
60 | AAATTTAT | 0.263
61 | CTAACCTC | -0.0539
62 | ACAAGAAT | 0.137
63 | CCAATCCA | -0.0476
64 | GCAAAGCA | -0.148
65 | AATCGAGG | 0.108
66 | CGTTCTCA | 0.0637
67 | ACGAAACT | 0.127
68 | ATTTACAC | 0.18
69 | CAAAAAGA | 0.178
70 | GGATTAAA | 0.274
71 | TCCCGCCA | 0.101
72 | ATTTAATG | 0.272
73 | GGCAGCCC | -0.142
74 | TCGAAAAA | 0.238
75 | GCCCTGGA | -0.235

Row | Sequence | PBM E-score
76 | TAGGCCTA | -0.15
77 | ACTTGAGA | 0.142
78 | CGCCGCCC | 0.239
79 | CTGTGGTA | -0.0102
80 | CCGTTTCA | 0.46
81 | CATTGAAA | 0.247
82 | TTCCGAAA | 0.264
83 | GGGCATAA | 0.218
84 | CGTCGCCC | -0.121
85 | ATTATCCA | 0.0202
86 | TATTCAGA | 0.029
87 | CAGAAAAG | 0.186
88 | CATAAATA | 0.268
89 | CCATACCC | 0.128
90 | AACTTATT | 0.333
91 | ACAAACAA | 0.0589
92 | AAAAGAAG | 0.072
93 | CCCGCCCC | 0.32
94 | TAACATAA | 0.275
95 | TGCCTGAA | -0.0642
96 | GAAACGGA | 0.343
97 | GTCGCTTA | -0.193
98 | CCTCAAAA | 0.198
99 | GATGCAAC | -0.0126
100 | GGTAACAC | 0.0298

Row | Sequence | PBM E-score
101 | CGTTAAAA | -0.00084
102 | GCCTGAAC | -0.209
103 | CACTGAAG | -0.03
104 | ACCGCCCG | -0.057
105 | ACGCCCCA | 0.239
106 | CCTCGTTA | 0.049
107 | TAACGAAA | 0.298
108 | ATGGCCGC | -0.0598
109 | GTATTTCA | 0.1
110 | AACTTTGC | -0.0155
111 | GAGTTTGC | 0.0562
112 | GCTCTACC | -0.167
113 | ATCTGCCC | -0.153
114 | CCAATAAA | 0.148
115 | AAAAAGAT | 0.271
116 | CAGGTTCA | -0.0316
117 | AGGAGGGC | -0.081
118 | AATTCATG | 0.255
119 | GGACCCGA | -0.0164
120 | TAATATAA | 0.287
121 | TAAATATA | 0.321
122 | AAAATTAT | 0.337
123 | ACGGCAAG | 0.0378
124 | AAGTTGAC | 0.0703
125 | CATATAAA | 0.0963

Row | Sequence | PBM E-score
126 | AGCATAAC | -0.00864
127 | GTAGAAAC | 0.0517
128 | ATGTATCA | 0.344
129 | TGCTTTAA | 0.199
130 | CTGACTAC | -0.129
131 | AATAAACA | 0.284
132 | GGTAACAA | 0.264
133 | GAGGATTA | 0.0342
134 | ACCAAAAT | 0.254
135 | ATAACATC | 0.0956
136 | GCCGAAAC | 0.178
137 | AGGTTGGA | 0.114
138 | CGTTTGAA | 0.265
139 | TTCTCAAA | 0.291
140 | ACTAGGTC | -0.114
141 | CGGCTGAA | -0.0336
142 | CCCGGCGG | 0.0682
143 | GCGTTTCC | 0.0828
144 | AGGTTTTG | 0.0633
145 | ATTGCGAG | 0.127
146 | GTTTACGA | 0.0472
147 | CACCTAAA | 0.0511
148 | GGAAACAA | 0.13
149 | CGCGGGAA | 0.161
150 | CAGCAGCC | -0.0193

Row | Sequence | PBM E-score
151 | ATGACTAG | -0.183
152 | CGCGGGAC | 0.012
153 | GAAACGGC | 0.229
154 | AAACAAAG | 0.233
155 | GGTGGGTA | 0.0601
156 | ACGCTGCG | -0.0283
157 | GGGGAAAA | 0.112
158 | ATTGTTTA | 0.0651
159 | ATTAATCA | 0.145
160 | GCCGCGGA | 0.0303
161 | CAACACTA | 0.0388
162 | GCACAAAA | 0.165
163 | CTGATCAG | -0.0327
164 | TCTTGAAA | 0.308
165 | GCATGAAC | -0.0143
166 | CTTATTAC | 0.0999
167 | AACAATAG | 0.0913
168 | CCGTTTGA | 0.056
169 | ATAAACTC | 0.125
170 | ACAATTAA | 0.292
171 | CTGAATCC | 0.0117
172 | ACTAGGTG | -0.199
